# Test results reported in PubChem BioAssay AID1347165 (National Center for Advancing Translational Sciences (NCATS), 2019).
# The whole screen tested about 220,000 compounds, of which about 5,700 (2.6%) were called active. Entries that show only a call come without a potency. Inconclusive results (about 18%) are left out. Calls come from the whole dose curve; as a rule, active = well fitted inhibition curve with a large enough effect; inconclusive = small, poorly fitted or top-dose-only effect; inactive = no such curve, though single readings can be large or run the other way. The sample as a whole holds a higher share of actives than the screen did.
# Biological target: Lysine-specific demethylase 5B (Homo sapiens) (UniProt Q9UGL1)
# Sequence (Q9UGL1 whole entry, looked up): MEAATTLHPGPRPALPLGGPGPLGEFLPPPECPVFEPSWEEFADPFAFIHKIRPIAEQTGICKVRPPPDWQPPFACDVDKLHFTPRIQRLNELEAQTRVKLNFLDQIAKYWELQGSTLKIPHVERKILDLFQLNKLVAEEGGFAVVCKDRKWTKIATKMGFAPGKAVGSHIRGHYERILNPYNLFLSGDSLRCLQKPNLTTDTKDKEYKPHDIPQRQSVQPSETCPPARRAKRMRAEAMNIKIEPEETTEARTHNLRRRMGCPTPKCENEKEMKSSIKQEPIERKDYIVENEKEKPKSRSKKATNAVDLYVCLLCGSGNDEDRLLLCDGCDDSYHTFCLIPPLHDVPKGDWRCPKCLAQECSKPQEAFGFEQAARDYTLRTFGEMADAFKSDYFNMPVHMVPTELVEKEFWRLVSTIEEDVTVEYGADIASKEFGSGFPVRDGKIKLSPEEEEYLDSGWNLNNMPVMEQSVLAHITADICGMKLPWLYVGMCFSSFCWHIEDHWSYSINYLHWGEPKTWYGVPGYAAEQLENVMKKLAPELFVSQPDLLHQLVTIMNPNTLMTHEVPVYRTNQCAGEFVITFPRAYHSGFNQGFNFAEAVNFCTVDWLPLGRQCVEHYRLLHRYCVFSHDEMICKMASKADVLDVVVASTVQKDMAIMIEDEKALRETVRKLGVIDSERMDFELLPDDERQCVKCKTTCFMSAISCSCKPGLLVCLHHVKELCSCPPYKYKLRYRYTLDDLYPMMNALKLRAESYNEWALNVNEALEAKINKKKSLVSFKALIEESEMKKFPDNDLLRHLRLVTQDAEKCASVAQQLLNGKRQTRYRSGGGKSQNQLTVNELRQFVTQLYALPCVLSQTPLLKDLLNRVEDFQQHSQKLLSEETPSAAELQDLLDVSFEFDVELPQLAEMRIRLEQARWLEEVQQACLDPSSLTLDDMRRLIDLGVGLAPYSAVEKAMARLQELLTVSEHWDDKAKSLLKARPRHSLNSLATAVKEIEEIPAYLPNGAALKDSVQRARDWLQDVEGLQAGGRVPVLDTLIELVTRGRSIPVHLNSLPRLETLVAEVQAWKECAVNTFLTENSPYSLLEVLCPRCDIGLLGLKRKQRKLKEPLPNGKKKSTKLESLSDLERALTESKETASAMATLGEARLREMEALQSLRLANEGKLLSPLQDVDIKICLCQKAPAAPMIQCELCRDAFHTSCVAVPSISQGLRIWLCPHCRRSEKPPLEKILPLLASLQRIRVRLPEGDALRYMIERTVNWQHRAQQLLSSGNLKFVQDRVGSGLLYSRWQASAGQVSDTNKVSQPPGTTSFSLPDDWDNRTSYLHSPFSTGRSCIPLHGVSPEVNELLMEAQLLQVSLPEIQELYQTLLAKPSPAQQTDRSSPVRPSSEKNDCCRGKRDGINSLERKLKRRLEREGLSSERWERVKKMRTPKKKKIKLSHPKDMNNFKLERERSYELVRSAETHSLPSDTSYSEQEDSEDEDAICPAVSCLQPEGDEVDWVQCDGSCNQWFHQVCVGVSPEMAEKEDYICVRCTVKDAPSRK
# Experiment: Primary screen for KDM5B Histone Demethylases FDH-coupled qHTS; note: nearly all actives have a fitted effect of over 70% in size
# Conditions: FDH-coupled NADH fluorescence (FDH is formaldehyde dehydrogenase); series mostly up to 57.7 µM
# Procedure, shortened: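 qHTS format, multiple compound concentrations. Buffer 50 mM HEPES pH 7.5/0.01% Tween-20; 200 nM KDM5BΔAP final; 10 min compound preincubation; substrate-mix levels 12.5 µM peptide, 25 µM α-KG, 0.25 mM NAD⁺; 30 min RT; ΔRFU.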
# Potency is the fitted concentration of half-maximal effect.
row,Compound,Potency
1,CCc1c(C)sc(NC(=O)c2cccc(Br)c2)c1C#N,inactive
2,CC(C)=CC(=O)N1C[C@@H](NC(=O)Nc2ccc(F)cc2F)C[C@H]1C(=O)N[C@H](Cc1ccccc1)C(N)=O,inactive
3,c1coc(-c2ccnc3nc(C4CC4)nn23)c1,28.2 µM (active)
4,O=S(=O)(N[C@@H]1CCOC[C@H]1Oc1ccccn1)c1ccc(Cl)s1,inactive
5,Cc1cc(C(=O)N2CCC3(CC2)CC(C(=O)N2CCOCC2)N(C)C3)nn1C (stereo unspecified),inactive
6,CC(C)(Oc1nn(CCOc2ccccc2)c2ccccc12)C(=O)NCCCn1ccnc1,inactive
7,Cc1ncc(CO)c2cc(-c3nc(-c4ccccc4F)no3)c(=O)oc12,inactive
8,O=S(=O)(NCCc1cn2ccccc2n1)c1cc(Cl)ccc1Cl,inactive
9,O=C(CCNc1c(-c2ccccc2)nc2cnccn12)N1CCC(N2CCCCC2)CC1,28.2 µM (active)
10,O=C(c1ccsc1)N1CCN(c2nnc3ccc(C(F)(F)F)cn23)CC1,inactive
11,CC1CCN(c2ccc(NC(=O)Cn3c(-c4cscn4)nc4ccccc43)cc2)CC1,inactive
12,O=C(Cn1ncn2nc(-c3cccs3)cc2c1=O)N1CCCCCC1,inactive
13,Cc1cccc(C(=O)N2CCN(S(=O)(=O)N3CCCCC3)CC2)c1,inactive
14,COc1ccc(OC)c(CCNC(=O)c2nn(C)c3c2CS(=O)(=O)c2ccccc2-3)c1,inactive
15,O=C(/C=C/c1ccc(F)cc1)NNC(=O)c1ccc(NC(=O)C2CCCCC2)cc1,inactive
16,Cc1cc(NC(=O)CCSc2nnc3c(Cl)cc(C(F)(F)F)cn23)no1,inactive
17,Nc1nc(CCCNC(=O)C2NCCc3[nH]cnc32)cs1 (stereo unspecified),25.1 µM (active)
18,Cc1cccc(C(C)C)c1NC(=O)CSc1nnc(-c2cc(-c3ccccc3)n[nH]2)n1N,inactive
19,CCCn1nc(C(=O)NCc2cccc(OC)c2)c2ccccc2c1=O,inactive
20,Cc1cccc(-c2noc([C@@H]3Cc4nc[nH]c4CN3C(=O)CCC(=O)O)n2)c1,inactive
21,COCCn1ccc2cc(C(=O)Nc3ccc4c(c3)C(=O)N3CCC[C@H]3C(=O)N4)ccc21,inactive
22,CCC1(C)Cc2nc3sc4c(=O)n(CC(=O)NCc5ccco5)cnc4c3cc2CO1 (stereo unspecified),inactive
23,COc1ccc(NC(=O)Cc2c(C)c3ccc(OC)c(C)c3oc2=O)cc1OC,inactive
24,CC1(C)CC(=O)C/C(=N/NC(=O)c2ccccc2Br)C1,inactive
25,Cc1ccccc1NC(=O)C1CC(=O)Nc2nc(SCc3ccccc3)nn21 (stereo unspecified),inactive
26,O=C1NCCN(Cc2ccccc2)C1CC(=O)N1CCN(c2ccccc2)CC1 (stereo unspecified),20 µM (active)
